Experimental data: PubChem BioAssay (NCATS)
Records with an inconclusive call do not appear. A call without a number means that no potency is given here. The source made the active and inactive calls. Unless noted, calls follow the shape of the dose curve; as a rule, active = well fitted curve in the direction sought with a large enough effect; inconclusive = small, poorly fitted or top-dose-only effect, or another doubt; inactive = no such curve, though single readings can be large; an effect the other way counts as inactive or inconclusive.

Key:
[1] = Cell Viability - MRC5 (AID 434; calls by dose curve;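 also: potency is read from the fitted curve at half-maximal effect; cells exposed to compound for 40 hours at 37 °C; potency reflects cytotoxicity seen as loss of intracellular ATP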); settings: MRC5 lung fibroblast viability, qHTS
Method in brief: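 AC50 values come from Hill-equation fits of intracellular ATP loss, measured by CellTiter-Glo luminescence. Normal lung fibroblasts (MRC5) had 40 hr compound treatment at 37 C, normalized between DMSO and 100 uM tamoxifen.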

[2] = Cellular Toxicity (caspase-3) HepG2 (AID 654); settings: HepG2 caspase-3 activation, luminescence, 0% = DMSO only, 100% = tamoxifen; series mostly up to 92.2 µM;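 also: cells exposed to compound for 16 hours before reading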
Method in brief: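 Caspase 3/7 activation in HepG2 is measured as rising luminescence after a 16 hr treatment at 37 °C. Values are scaled between DMSO basal and 100 uM tamoxifen, and AC50 is fitted with the Hill equation.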

[3] = MultiTox-Fluor Cytotoxicity Assay - LYMP1-001 - Live Cells (AID 947); settings: LYMP1-001 lymphoblastoid cells, live-cell protease fluorescence viability; series mostly up to 92.2 µM
[4] = MultiTox-Fluor Cytotoxicity Assay - LYMP1-002 - Dead Cells (AID 960); settings: LYMP1-002 lymphoblastoid cells, dead-cell protease fluorescence; series mostly up to 46.1 µM; also: nearly all actives have a fitted effect of over 60% in size
Method in brief: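 Cells were plated, rested 5 hr, then treated with compound dilution series for 16 hr at 37 C. After adding substrate reagent and 60 min at room temperature, dead-cell protease fluorescence gave concentration-response curves fitted by the Hill equation.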

[5] = Cell Viability - LYMP2-004 (AID 966); settings: LYMP2-004 lymphoblastoid cell viability, qHTS; series mostly up to 92.2 µM; also: nearly all actives have a fitted effect of over 65% in size
Method in brief: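 qHTS cytotoxicity: human lymphoblastoid line, 24 hr compound treatment, 37 C, complete medium. Viability read as cellular ATP via luciferase luminescence; tetraoctylammonium bromide served as positive control.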

[6] = Cell Viability - LYMP2-005 (AID 967); settings: LYMP2-005 lymphoblastoid cell viability; series mostly up to 92.2 µM
Method in brief: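 Steps: seed 2500 LYMP2-005 cells/well, incubate 5 h at 37 C, add compound, incubate 24 h at 37 C, add CellTiter-Glo, wait 30 min at RT, read luminescence. Concentration-response data fitted to Hill equation for AC50.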

[7] = Cell Viability - LYMP2-025 (AID 976); settings: LYMP2-025 lymphoblastoid cell viability; series mostly up to 92.2 µM
Method in brief: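 Acute cytotoxicity is scored as a concentration-dependent fall in intracellular ATP, measured by luciferase luminescence, in human lymphoblastoid LYMP2-025 cells exposed to compound for 24 hours at 37 C. AC50 values come from standard Hill fits.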

[8] = Cell Viability - LYMP2-016 (AID 984); settings: LYMP2-016 lymphoblastoid cell viability, qHTS; series mostly up to 92.2 µM; also: nearly all actives have a fitted effect of over 55% in size
Method in brief: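 qHTS, 1536-well: 2500 LYMP2-016 cells/well, 5 hr 37 C, compound added, 24 hr 37 C, CellTiter-Glo 30 min RT, luminescence. Tetraoctylammonium bromide positive control. AC50 via Hill fit.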

[9] = Cell Viability - LYMP2-018 (AID 985); settings: LYMP2-018 lymphoblastoid cells, viability (qHTS); series mostly up to 92.2 µM;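 also: compound exposure lasted 24 hr at 37 °C; nearly all actives have a fitted effect of over 50% in size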
Method in brief: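 Seed 2500 lymphoblastoid cells per well, incubate 5 hr at 37 C, add compound and incubate 24 hr at 37 C, add CellTiter-Glo, wait 30 min at room temperature, then read luminescence.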

[10] = Cell Viability - LYMP2-022 (AID 987); settings: LYMP2-022 lymphoblastoid cell viability; series mostly up to 92.2 µM; also: nearly all actives have a fitted effect of over 55% in size
Method in brief: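 Cells were seeded at 2500 per well, rested 5 hr at 37 C, and treated with titrated compounds for 24 hr at 37 C. Cellular ATP was then quantified by luciferase luminescence, and AC50 values were derived from Hill-modelled concentration-response curves.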

[11] = Cell Viability - LYMP2-024 (AID 988); settings: LYMP2-024 lymphoblastoid cell viability; series mostly up to 92.2 µM; also: nearly all actives have a fitted effect of over 60% in size
Method in brief: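 qHTS cytotoxicity, human lymphoblastoid line, complete medium; 24 h cpd treatment, 37 C; CellTiter-Glo ATP luminescence readout; tetraoctylammonium bromide positive control; AC50 via Hill fit.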

[12] = biological target: Thyroid hormone receptor beta (Homo sapiens) (UniProt P10828); assay: qHTS assay for small molecule agonists of thyroid hormone receptor beta signaling (AID 588545; calls by dose curve); settings: TR-UAS-bla GripTite HEK 293, beta-lactamase ratio, agonist mode, 18 h; series mostly up to 76.7 µM
Sequence of Thyroid hormone receptor beta (Homo sapiens) (P10828 whole entry, looked up): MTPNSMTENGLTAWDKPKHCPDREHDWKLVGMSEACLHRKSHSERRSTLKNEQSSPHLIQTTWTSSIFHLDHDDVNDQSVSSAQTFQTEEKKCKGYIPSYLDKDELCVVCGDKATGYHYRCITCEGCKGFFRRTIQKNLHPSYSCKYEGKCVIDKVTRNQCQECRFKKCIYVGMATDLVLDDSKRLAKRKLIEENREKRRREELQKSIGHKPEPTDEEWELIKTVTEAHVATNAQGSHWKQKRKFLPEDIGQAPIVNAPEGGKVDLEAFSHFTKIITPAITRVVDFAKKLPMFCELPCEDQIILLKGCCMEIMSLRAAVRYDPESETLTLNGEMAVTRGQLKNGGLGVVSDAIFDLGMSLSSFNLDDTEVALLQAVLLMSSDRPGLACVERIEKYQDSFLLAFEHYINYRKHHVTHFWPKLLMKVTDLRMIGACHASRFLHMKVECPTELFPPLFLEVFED
Method in brief: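 Efficacy and EC50 values derive from Hill fits of qHTS titration data, normalized to 10 nM T3 and DMSO-only wells. HEK 293 reporter cells were stimulated for 18 hrs at 37 C, with beta-lactamase activity measured by CCF4 fluorescence.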

[13] = biological target: Thyroid hormone receptor beta (Homo sapiens) (UniProt P10828); assay: qHTS assay for small molecule antagonists of thyroid hormone receptor beta signaling (AID 588547; active = well fitted inhibition curve with a large enough effect in the signal ratio, with a control signal flat, not every such curve was filed as active; the % refers to the signal ratio;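 also: cells stimulated with 0.4 nM T3 agonist during compound exposure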); settings: TR-UAS-bla HEK293, beta-lactamase ratio, antagonist mode, 18 h
Method in brief: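 Inhibition of T3-driven (0.4nM final) beta-lactamase reporter activity was measured over 0.59 nM to 92 uM compound after 18 h at 37 C. The cells were GripTite HEK293 TR-UAS-bla in charcoal/dextran-stripped serum, with CCF4 ratio read-out and IC50 from Hill fits.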

[14] = biological target: Tumor necrosis factor (Homo sapiens) (UniProt P01375); assay: qHTS assay to identify small molecules that stimulate Tumor Necrosis Factor-alpha (TNF-alpha) secretion (AID 651757; active = well fitted curve in the direction sought with a large enough effect in the signal ratio; the % refers to the signal ratio); settings: Human cells, HTRF 665/615 ratio; series mostly up to 92.2 µM
Sequence of Tumor necrosis factor (Homo sapiens) (P01375 whole entry, looked up): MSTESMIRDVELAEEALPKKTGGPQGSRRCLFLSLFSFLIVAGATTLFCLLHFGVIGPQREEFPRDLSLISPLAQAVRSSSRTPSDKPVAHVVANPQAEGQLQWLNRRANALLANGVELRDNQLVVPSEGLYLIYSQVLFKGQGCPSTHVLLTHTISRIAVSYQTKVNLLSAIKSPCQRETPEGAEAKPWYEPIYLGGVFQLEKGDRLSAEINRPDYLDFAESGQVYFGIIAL
Method in brief: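 Human monocytic THP-1 cells are plated, treated with compound and held at 37 C for 17 hrs. Labeled anti-TNF-alpha antibody mixture is then added; after 3 hr at room temperature, TR-FRET signal reports secreted TNF-alpha.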

[15] = Cell Viability - Hek293 (AID 427;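 active = compounds whose dose-response curve shows a full or clear partial loss of cell viability, called from curve shape rather than a numeric limit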;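 also: potency is read from the fitted curve at half-maximal effect; cells exposed to compound for 40 hours at 37 °C before reading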); settings: qHTS
Method in brief: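 Luminescent ATP read-out (CellTiter-Glo, 20 min RT) after 40 hr compound exposure at 37 °C in complete medium. Signal normalized to DMSO (basal) and 100 uM tamoxifen (100% inhibition); concentration-response fitted with the standard Hill equation to give AC50.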

[16] = biological target: Mitogen-activated protein kinase 10 (Mus musculus) (UniProt Q61831); assay: JNK3 AlphaScreen Assay (AID 530; active = well fitted curve in either direction with a large enough effect, not every such curve was filed as active;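 also: kinase came from lysate of stimulated human HepG2 cells; signal reports phosphorylation of biotinylated GST-cJun 1-79 at Ser73 with 10 µM ATP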); settings: JNK3 lysate, c-Jun phosphorylation; series mostly up to 57.1 µM
Method in brief: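 qHTS titrations with 15 min compound pre-incubation before adding ATP (10 uM final). Read-out: AlphaScreen of Ser73-phosphorylated biotin-GST-cJun using HepG2 lysate JNK3 activated by IL-1β and TNFα.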

[17] = Cell Viability - LYMP1-002 - Assay at 24 hr (AID 993); settings: LYMP1-002 lymphoblastoid cells viability; series mostly up to 92.2 µM
Method in brief: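 Acute toxicity is measured as concentration-dependent loss of cellular ATP in a human lymphoblastoid line (Coriell LYMP1-002) after 24 h treatment in complete medium. ATP is quantified by luciferase luminescence and AC50 derived by Hill modelling.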

[18] = qHTS assay for small molecule agonists of retinoid X receptor alpha signaling (AID 588544); settings: HEK293T RXRa-UAS-bla, beta-lactamase reporter, 18 h; 530 nm emission
[19] = biological target: Peroxisome proliferator-activated receptor gamma (Homo sapiens) (UniProt P37231); assay: qHTS assay for small molecule agonists of peroxisome proliferator-activated receptor gamma signaling (AID 588536; active = well fitted curve in the direction sought with a large enough effect in the signal ratio, with a control signal flat, not every such curve was filed as active; the % refers to the signal ratio); settings: HEK293 PPARg-UAS-bla, beta-lactamase ratio, 16 h, percent of rosiglitazone response, DMSO as zero; series mostly up to 76.7 µM
Sequence of Peroxisome proliferator-activated receptor gamma (Homo sapiens) (P37231 whole entry, looked up): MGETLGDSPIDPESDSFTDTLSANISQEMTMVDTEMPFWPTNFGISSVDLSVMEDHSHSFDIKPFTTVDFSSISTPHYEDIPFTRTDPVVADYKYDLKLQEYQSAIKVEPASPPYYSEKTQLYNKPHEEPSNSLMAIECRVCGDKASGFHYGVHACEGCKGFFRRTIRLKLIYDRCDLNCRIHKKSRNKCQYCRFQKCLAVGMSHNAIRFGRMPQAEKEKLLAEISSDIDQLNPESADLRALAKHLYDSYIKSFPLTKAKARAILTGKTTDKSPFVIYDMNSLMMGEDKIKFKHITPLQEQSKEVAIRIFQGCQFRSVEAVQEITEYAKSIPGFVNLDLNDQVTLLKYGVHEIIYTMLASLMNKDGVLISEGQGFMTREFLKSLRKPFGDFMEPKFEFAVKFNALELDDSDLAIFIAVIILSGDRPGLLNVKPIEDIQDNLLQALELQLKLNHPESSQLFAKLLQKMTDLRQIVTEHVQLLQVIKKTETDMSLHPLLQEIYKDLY
Method in brief: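 Compound treatment: 16 h, 37 C, HEK293 GeneBLAzer cells. Detection: CCF4, 2 h RT. Values: Hill-fit EC50, efficacy as % of 2 uM rosiglitazone.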

[20] = qHTS assay for small molecule antagonists of retinoid X receptor alpha signaling (AID 588546); settings: HEK293T RXRa-UAS-bla, beta-lactamase ratio, antagonist mode; measured here: W530 green channel, cytotoxicity proxy;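 also: cells stimulated with 9-cis-retinoic acid as agonist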
Method in brief: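 Beta-lactamase reporter inhibition, read as CCF4 fluorescence ratio (ex 405, em 460/530 nm) after 2 h at RT. HEK293T UAS-bla cells, 2500/well, were stimulated with 9-cis-RA at 500 or 100 nM final alongside test compound for 18 h at 37 C.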

Compound | Potency [1] | outcome [2] | outcome [3] | Potency [4] | Potency [5] | Potency [6] | Potency [7] | Potency [8] | Potency [9] | Potency [10] | Potency [11] | Potency [12] | activity change % (negative = inhibition) [13] | outcome [14] | Potency [15] | Potency [16] | Potency [17] | max response [18] | outcome [19] | max response [20]
Brc1ccc(Oc2ccc(Br)cc2Br)c(Br)c1 | > 92 µM (inactive) | inactive | inactive | inactive | inactive | inactive | inactive | inactive | inactive | inactive | inactive | inactive | 4.48% (inactive) | inactive |  |  |  |  |  | 
Nc1c(Br)cc([N+](=O)[O-])cc1[N+](=O)[O-] | > 92 µM (inactive) | inactive | inactive | inactive | inactive | inactive | inactive | inactive | inactive | inactive |  | inactive |  |  | > 92 µM (inactive) | inactive | inactive | -9.23% |  | 
CN(C)c1ccc(N=Nc2ccccc2)cc1 | > 92 µM (inactive) | inactive | inactive |  | inactive |  | inactive | inactive | inactive | inactive | inactive | inactive | -4.36% (inactive) |  |  |  | inactive | -0.567% | inactive | -11.2%
Oc1cc(Cl)c(Cl)c(Cl)c1 |  | inactive | inactive | inactive |  | inactive |  |  | inactive |  |  |  |  | inactive |  | inactive | inactive |  |  | 
Nc1cc(Cl)ccc1O | > 92 µM (inactive) | inactive | inactive | inactive | inactive | inactive | inactive | inactive | inactive |  | inactive | inactive |  |  | > 92 µM (inactive) | inactive | inactive |  | inactive | -1.3%
c1ccc(OCC2CO2)cc1 (centres undefined) | > 92 µM (inactive) | inactive |  | inactive | inactive | inactive | inactive | inactive | inactive | inactive | inactive |  | 6.77% (inactive) | inactive | > 92 µM (inactive) | inactive |  | 6.69% | inactive | 6.84%
C=C(C)CCl | > 92 µM (inactive) | inactive |  | inactive | inactive | inactive | inactive | inactive | inactive | inactive | inactive | inactive | -0.864% (inactive) | inactive | > 92 µM (inactive) | inactive | inactive | -6% | inactive | -2.4%
CCCCOC(C)=O | > 92 µM (inactive) | inactive | inactive | inactive | inactive | inactive | inactive | inactive | inactive | inactive | inactive | inactive | 1.15% (inactive) | inactive | > 92 µM (inactive) | inactive | inactive | 6.81% | inactive | -8.9%
